KDM5B inh = blocks human KDM5B histone demethylase activity; Q9UGL1; KDM5B demethylase, FDH-coupled NADH fluorescence (FDH is formaldehyde dehydrogenase); Potency, µM (highest dose often 57.7 µM), most hits filed as inhibitors; 220,000 compounds, 2.6% hits; note: potency is the fitted concentration of half-maximal effect; 0% is about no effect; nearly all actives have a fitted effect of over 70% in size
Target sequence (Q9UGL1 whole entry, looked up): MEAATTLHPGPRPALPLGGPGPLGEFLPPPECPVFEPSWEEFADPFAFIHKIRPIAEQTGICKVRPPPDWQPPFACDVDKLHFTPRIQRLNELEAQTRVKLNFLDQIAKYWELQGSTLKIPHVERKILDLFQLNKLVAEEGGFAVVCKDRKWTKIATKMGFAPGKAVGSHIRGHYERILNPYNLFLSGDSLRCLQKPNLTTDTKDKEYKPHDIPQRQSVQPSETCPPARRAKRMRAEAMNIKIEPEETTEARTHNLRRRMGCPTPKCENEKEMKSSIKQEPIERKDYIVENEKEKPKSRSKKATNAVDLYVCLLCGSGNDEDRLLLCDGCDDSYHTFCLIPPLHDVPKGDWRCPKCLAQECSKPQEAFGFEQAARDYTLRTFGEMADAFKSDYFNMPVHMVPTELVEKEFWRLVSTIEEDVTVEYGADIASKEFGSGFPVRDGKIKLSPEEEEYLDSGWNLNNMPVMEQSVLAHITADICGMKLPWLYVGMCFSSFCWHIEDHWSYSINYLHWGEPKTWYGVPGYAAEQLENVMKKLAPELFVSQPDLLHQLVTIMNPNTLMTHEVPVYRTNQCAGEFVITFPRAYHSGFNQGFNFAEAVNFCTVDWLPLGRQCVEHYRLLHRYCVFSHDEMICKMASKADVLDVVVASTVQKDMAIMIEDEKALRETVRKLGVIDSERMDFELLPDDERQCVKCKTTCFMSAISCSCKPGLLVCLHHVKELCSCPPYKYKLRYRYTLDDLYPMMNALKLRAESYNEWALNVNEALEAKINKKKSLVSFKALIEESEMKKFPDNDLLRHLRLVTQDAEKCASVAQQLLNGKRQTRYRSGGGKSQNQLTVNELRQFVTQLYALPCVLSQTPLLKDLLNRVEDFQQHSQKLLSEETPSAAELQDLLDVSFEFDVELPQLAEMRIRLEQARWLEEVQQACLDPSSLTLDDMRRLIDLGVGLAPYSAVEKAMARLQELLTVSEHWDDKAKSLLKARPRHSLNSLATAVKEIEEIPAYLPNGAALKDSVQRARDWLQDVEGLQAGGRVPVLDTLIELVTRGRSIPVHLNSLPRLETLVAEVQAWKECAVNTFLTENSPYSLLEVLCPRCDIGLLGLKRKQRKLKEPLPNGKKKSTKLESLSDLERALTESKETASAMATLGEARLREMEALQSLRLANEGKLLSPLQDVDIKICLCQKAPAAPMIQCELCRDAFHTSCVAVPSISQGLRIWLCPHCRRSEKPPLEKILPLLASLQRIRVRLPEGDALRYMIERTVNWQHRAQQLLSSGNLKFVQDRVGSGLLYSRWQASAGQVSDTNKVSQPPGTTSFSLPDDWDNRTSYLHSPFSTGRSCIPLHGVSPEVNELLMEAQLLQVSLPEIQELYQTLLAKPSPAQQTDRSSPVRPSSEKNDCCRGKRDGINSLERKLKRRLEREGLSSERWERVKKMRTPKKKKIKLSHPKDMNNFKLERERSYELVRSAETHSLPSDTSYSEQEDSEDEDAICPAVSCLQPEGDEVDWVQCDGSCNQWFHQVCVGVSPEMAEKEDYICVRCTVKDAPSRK
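KDM5BΔAP (200 nM final) in 50 mM HEPES pH 7.5, 0.01% Tween-20 was preincubated 10 min at RT with compound over a concentration range. Substrate mix (H3K4me3 12.5 µM, α-KG 25 µM, Fe²⁺, ascorbate, NAD⁺, FDH) was added, and NADH fluorescence change over 30 min gave dose-response curves.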
IP6K1 inh = IP6K1 kinase inhibition | Q92551 | IP6K1 kinase, ADP-Glo luminescence, 2 h; active compounds read low | activity change, % (series mostly up to about 58 µM) | 140,000 compounds, 0.81% hits; in the data active = activity change below about -25%; note: % is set by controls: 0 for no effect and ±100 for the full control effect
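ADP-Glo luminescence measures ADP made by human IP6K1 during a 2 h RT reaction with ATP/IP6 (mix at 1.3 mM/130 uM); top library doses 57.5 and 19.1 uM final.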
HEK293 viab = cell viability loss counter-screen. HEK-293-SNCA-luc viability, GF-AFC fluorescence, 24 h. Potency, µM (highest dose often 57.1 µM), for inactives: at the top dose activity change, negative = cytotoxicity, hits mostly cytotoxic. 150,000 compounds, 0.12% hits. AID 1671193;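 note: potency is the fitted concentration of half-maximal effect; 0% = DMSO-treated cells and -100% = medium-only wells without cells; nearly all actives have a fitted effect of over 30% in size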
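Cytotoxicity counterscreen: after 24 h compound treatment of genome-edited SNCA-luciferase HEK-293 cells, live-cell protease substrate GF-AFC read by fluorescence after 30 min; activity scaled between DMSO (0%) and medium-only (-100%), curves Hill-fitted.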
SNCA expr inh = SNCA gene expression inhibition. HEK-293 SNCA-luciferase knock-in, luminescence, 24 h. Potency, µM (doses to about 57.2 µM), without a hit: at the top dose activity change, negative = inhibition, usual class: inhibitors. 140,000 compounds, 0.17% hits;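 note: potency is the fitted concentration of half-maximal effect; plate controls were DMSO cells for no effect and cell-free wells for full effect; nearly all actives have a fitted effect of over 45% in size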
* hit, by the source's call; i = inactive; ? = inconclusive; . = no result shown; [ ] = another dose, or the depositor's remark. An excerpt weighted towards active compounds, which were near 2.8% of everything screened. Unless noted, calls come from the whole dose curve; as a rule, active = well fitted curve in the direction sought with a large enough effect; inconclusive = small, poorly fitted or top-dose-only effect, or another doubt; inactive = no such curve, though single readings can be large; an effect the other way counts as inactive or inconclusive.

SMILES | KDM5B inh | IP6K1 inh | HEK293 viab | SNCA expr inh
CN1CCC(CNC(=O)c2cc(-c3ccc(F)cc3)cc3ncn(C)c23)CC1=O (centres undefined) | 32µM* | -1 | 8%[87.6 µM] | -3%[87.6 µM]
O=C([C@@H]1C[C@H](Oc2ccccc2)CN1C(=O)c1cc2ccccc2[nH]1)N1CCCC1 | 25µM* | 32 | -9% | 40%
Cc1nnc(-c2cc(-c3cccc(O)c3)ccn2)n1-c1ccccc1 | i | -3 | -15%[87.6 µM] | 12%[87.6 µM]
Cn1ncc2c(C(=O)NCc3ccccn3)cc(-c3ccccc3F)nc21 | . | 1 | . | .
CCn1c(C)ccc(C(=O)N[C@@H]2COCC[C@H]2Oc2ccccn2)c1=O | 28µM* | -2 | 0% | 3%
Cc1ccc(NC(=O)Cc2nc(CSc3nncn3-c3ccccc3)cs2)cc1 | i | . | . | .
CN(Cc1ccccc1)Cc1nc2c(n1Cc1ccccc1)C(=O)N(Cc1ccccc1F)CCN2 | i | -9 | -29% | -11%
Cc1ccc(-c2nc3cnccn3c2NCCC(=O)O)cc1 | 28µM* | -1 | ? | 2%
CCOc1ccc(-c2nc(C3CC(=O)N(c4ccc(F)c(Cl)c4)C3)no2)cc1OCC (centres undefined) | 32µM* | -9 | -5% | -16%
O=C(Nc1cccc(C(F)(F)F)c1)c1cc(-c2ccc(Cl)cc2)on1 | i | 7 | 4% | 2%
COc1ccc(-c2cc(N3CCC(NC(=O)c4ccc(Br)cc4)C3)n[nH]2)cc1 (centres undefined) | 11µM* | 7 | -9% | -10%
Cc1ccc(CN2CC(C(=O)N3CCc4c(nc5cc(-c6ccccc6)[nH]n5c4=O)C3)CC2=O)cc1 (centres undefined) | 22µM* | 2 | -1% | -14%
O=C(CNC(=O)c1ccc(-c2cccc(C(F)(F)F)c2)cc1)NCc1ccccc1 | . | 6 | -6%[12.5 µM] | ?
O=C(NC1CCC1)c1ccc2c(c1)C1(CCN(CC3CC3)C1)CN2Cc1ccccc1 (centres undefined) | 40µM* | -6 | -22%[87.6 µM] | -12%[87.6 µM]
COc1ccc(-n2cc(CN3CCC(O)CC3)c(-c3cccc(F)c3)n2)cc1 | 28µM* | 13 | -11% | 54%
COc1ccc(-c2nnc3ccc(NCCc4ccccn4)nn23)nc1 | 40µM* | -10 | 1%[87.6 µM] | 0%[87.6 µM]
Cn1cccc1-c1noc(C2CCN(Cc3noc(-c4ccccc4)n3)C2)n1 (centres undefined) | . | 18 | 13% | 41%
COc1ccc(CC(=O)NC2CCN(c3ccc4nnc(-c5ccccc5)n4n3)CC2)cc1 | . | -4 | . | .
CS(=O)(=O)c1ccc(OC[C@H]2C[C@@H](NC(=O)C3CCOCC3)[C@H](O)[C@@H]2O)cc1 | 32µM* | 17 | -4%[87.6 µM] | -19%[87.6 µM]
CCOC(=O)[C@@H]1CN([S+](=O)([O-])c2ccccc2)[C@H]2c3ccccc3O[C@@H]12 | . | 4 | . | .
COc1ccc(C(O)Cn2ccn3nc(-c4ccc(C(C)C)cc4)cc3c2=O)cc1 (centres undefined) | i | 0 | 0% | 50%
Cc1cccc(CN(C(=O)c2ccco2)c2ccc(CC(=O)N(C)Cc3ccccc3)cc2)c1 | 28µM* | 5 | -1% | -23%
CC(=O)c1c(C)[nH]c(C(=O)OC(C)C(=O)c2ccc(F)c(F)c2)c1C (centres undefined) | i | . | . | .
Cn1ccc2c(C(=O)NCCC(N)=O)nc(-c3ccccc3)cc21 | 32µM* | -10 | -3%[87.6 µM] | -12%[87.6 µM]
CN1Cc2cccn2CC1CNC(=O)Nc1ccccc1 (centres undefined) | i | 13 | 7% | 9%
SMILES | KDM5B inh | IP6K1 inh | HEK293 viab | SNCA expr inh
COc1ccc(C(=O)N2CCC[C@H]2c2nc(-c3ccc(OC)c(OC)c3)no2)c(C)c1 | 28µM* | 4 | -16% | 20%
CN(C)C(=O)NCCNC(=O)c1ccc(-c2cccc(C(F)(F)F)c2)cc1 | . | 9 | . | .
Cc1noc(C)c1-c1cc(-c2cnn(C)c2)cn2cncc12 | 40µM* | -13 | 11%[87.6 µM] | -6%[87.6 µM]
COc1cccc(-c2cc(-c3ccc(=O)[nH]c3)c3cncn3c2)c1 | ? | -15 | 6%[87.6 µM] | -26%[87.6 µM]
COc1ccc(CN2CCn3c(nnc3C3CCNCC3)C2)cc1 | i | 3 | 5% | 34%
O=C(c1n[nH]c2c1CCCC2)N1CCc2c(nc3cc[nH]n3c2=O)C1 | 28µM* | 12 | 3% | 12%
O=C(Nc1ccc(Cl)cc1)N1Cc2[nH]cnc2C[C@H]1c1nc(-c2ccc(F)c(Cl)c2)no1 | i | -12 | ? | 2%
COc1cccc(-c2nc3cnccn3c2NCCC(=O)Nc2cccc(Cl)c2)c1 | 28µM* | 2 | ? | -1%
CC(C)NC(=O)c1ccc2nnc(-c3cccc(OC(F)(F)F)c3)n2c1 | . | 16 | -7% | -9%
COc1ccc(CCc2nc3nccc(-c4cc(OC)c(OC)c(OC)c4)n3n2)cc1 | ? | -12 | -18% | -30%
O=c1c2nc(N3CCC(c4ccccc4)CC3)ccc2ncn1Cc1ccccn1 | ? | -3 | -2%[87.6 µM] | -9%[87.6 µM]
O=C(c1ccc(Cl)cc1)N1CCC2(CC1)Cc1ccccc1NC2=O | i | -8 | ? | -17%
Cc1ccc(C)c(-n2nc(-c3c(C)nc4scc(CC(=O)N5CCOCC5)n4c3=O)cc2C)c1 | 28µM* | 13 | -1% | 28%
Cc1cn2nc(C(=O)NCc3ccccc3)cc2c(N(C)Cc2ccccc2)n1 | 32µM* | -5 | -2% | -26%
Cc1cc(-c2cnc(Nc3ccc(F)cc3)c3c2CCO3)ccn1 | 13µM* | -17 | -10%[87.6 µM] | 52%[87.6 µM]
CCOC(=O)N1CCN(C(=O)CN(c2ccc(F)cc2)S(C)(=O)=O)CC1 | i | . | . | .
COc1ccc(C(=O)N2CCCN(c3ccc4nnc(-c5ccccc5)n4n3)CC2)cc1 | . | -1 | . | .
Cc1noc(C)c1-c1cc2c(cc(C)n2CCN(C)C)c(-c2ccsc2)n1 | 32µM* | -12 | -10%[87.6 µM] | -1%[87.6 µM]
CN1CCc2[nH]cnc2C12CCN(C(=O)c1cc(=O)[nH]c3ccccc13)CC2 | 20µM* | 5 | -21% | 4%
O=C(Nc1ccccc1Cl)C1CCCN(Cc2cccc(-c3cccs3)c2)C1 (centres undefined) | . | 11 | . | .
Cc1cnc(NC(=O)CCOc2cccc(Br)c2)s1 | i | . | . | .
CCCc1noc(-c2cccn3c(CNC(=O)c4ccc(C)cc4)nnc23)n1 | 25µM* | -1 | -8% | ?
CN(C)C[C@@H]1CN(Cc2ccncc2)C[C@H]1N | 18µM* | 2 | -4% | -8%
COc1cc(-c2nc(-c3c(C)noc3C)cc3c2cc(C)n3C)ccn1 | i | -19 | -8%[87.6 µM] | 25%[87.6 µM]
COCc1noc(CCNc2cc(C)nc(-c3ccccc3O)n2)n1 | 22µM* | -17 | -12% | 56%
O=C(Nc1cccc(F)c1)c1cc2n(n1)CC(c1ccc(Br)cc1)OC2 (centres undefined) | 25µM* | 5 | 5% | 4%

Screening results as filed in PubChem.
